The record followed here is the supplement of paper PMC6555819.

The test system of this assay is VDR:RXRa (NR concentration 270 nM, RXRa partner concentration 90 nM). As to the kind of experiment: PBM binding z-score (relative to random genomic background probes); higher = stronger binding; sequences stand for … in GC…GCGATTGACAGCGTAGAATGAAGG
The method, then: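 Protein-binding microarray (Agilent 4x180K custom design, double-stranded 60-nt probes: 5' GC cap, 34-nt variable region, 24-nt constant primer region; full probe sequence given). Purified or IVT nuclear receptor:RXRα heterodimers (3:1 NR:RXRα, mostly 270:90 nM) or homodimers were incubated for 1 h in PBS with 2% milk and no ligand, then detected with Alexa488 antibodies. Fluorescence from o1-orientation probes (~5 replicates averaged) was converted to z-scores against 500 random hg19 background probes. Variable regions are seed direct-repeat (DR0–DR5) sites, all their single-nucleotide variants and half-site ablations.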
TCTTGTAGATCAAAGGTTAAGTAAGCCGAAGCCT registered a PBM binding z-score of 2.04.

Turning to TCTAGTTGGTCAAAGCTCACACACTCGAAATGCG, the PBM binding z-score was determined as 0.632.

Consider GCTGCTAGGTCAACTGATGGTCGGCTAAAGCTCG, for which the PBM binding z-score is 1.4.

As to GATACAGGGTCGAGGCCAGAGTACGCGTATTGAT, the PBM binding z-score amounted to 1.41.

TCATATAGGTAAGCAGGTGAAAGTCCGTAAGTTA came in with a PBM binding z-score of 0.388.

As to TAGCCTAGGTCATTCAGGGACCAGTATAGAAAGC, the PBM binding z-score was found to be 2.57.

In turn, TTACCAAGGTGAAAGGCCGTTGATGCACGCCTTG showed a PBM binding z-score of 0.0595.

In turn, CCTACTGGGCCAAAATGGTCATTGATGCCGATAA returned a PBM binding z-score of -0.0666.

In turn, CAAACTAGGTCGCAGAGGTCAAAGTCCGTGCGTA displayed a PBM binding z-score of 7.14.

For the sequence TTACCAAGGTGAAAGTCGTTGATCCCTCTGTAGA, the PBM binding z-score is 0.25.

In turn, CGTCCAAGGTCAGCAGGTCAGTGGAAGCGACGTG gave a PBM binding z-score of 3.82.

ATCTCCAGGTAAAAGTTCAGTGAATCCCGAGGAT came in with a PBM binding z-score of 1.43.

AATTCAGGGTCATCGTAGGCCAGAGTACGCACAG had a PBM binding z-score of 5.7.

The sequence CCTAGCAGGCCAATCTGGGACACTCAAGGCTTGA returned a PBM binding z-score of -0.61.

GGAACGAGGGCAAAGTCGATAGCATCTGTCGACG gave a PBM binding z-score of 0.524.

ATATGTAGGTTCTCGGGTCATTCAGTTTGCGCAT had a PBM binding z-score of 5.04.

On to TTACCAAGGTGAGCTGAGGGCGTTGATCCAACTC, for which the PBM binding z-score was determined as 1.89.

With TCTTGTAGAACAGCAGGTTAAGAAAGCTGGCCAA, the PBM binding z-score was determined as 0.0158.

CAATCTAGGTCAAGAGGTCAAAGTCCGCTTCCCG: the PBM binding z-score amounted to 6.23.

The sequence ATCTGTAGGTAAGACTCAGTTCAGTGAAGAACGC had a PBM binding z-score of 0.82.

In turn, CCTACTGGGCCAAAGTTCATTGATTCCAATGCTC came in with a PBM binding z-score of 3.24.

For ATCTCTAGGTAAAGTTCAGGGAAAGATCGATAGA, the PBM binding z-score came to 1.73.

In turn, CGTCAAAGTTCAAGTAAGGTAACGTAAAGCACGC came in with a PBM binding z-score of 4.46.

With ATCTCTAGGTAAAAGTTCAGTGGATCCCGAGGAT, the PBM binding z-score was determined as 1.21.

Regarding TCTTGTAGCTCAATAGAGGTTAAGAAAGTGCGCT, the PBM binding z-score came to 1.32.

Regarding ATCGAAAGGTCGTTAGGTGAGTATACAGAAAGGC, the PBM binding z-score stood at 3.58.

CAAACAGGGTCAGCTAGGCCAGAGTAGGGACGGC registered a PBM binding z-score of 4.09.

CCTCGAAGGACAGAAGGTCAGAGCTGTCCGCTTT yielded a PBM binding z-score of 0.957.

For AATACAGGGTCACTAGGCCTGAGTAGGTACGAAT, the PBM binding z-score came out at 3.84.

Consider ATATGTAGGTTATCGGGTCCTTCAGTTTGCGCAT, for which the PBM binding z-score came out at 3.81.

ACTCGGAGGACCAAGGTCAGAGCTACGCCAGTGA: the PBM binding z-score was 1.34.

For the sequence CGTCAAAGTTCAACTAACGTAACGTAAAGCACGC, the PBM binding z-score came out at 4.1.

Sequence ATCTCTAGGTAAGACTGAGTTCAGTGAAGAACGC came in with a PBM binding z-score of 2.75.

In the case of TTACCAAGGTGATCTGAGGTCGTTGATCCAACTC, the PBM binding z-score came out at 4.13.

The sequence GGAACGAGGGCAAGTTGATAGGAGAGTTTGATGG gave a PBM binding z-score of 0.886.

As for AGAACGAGGGCACGCTGAGTTGACAGCAGAGTAG, the PBM binding z-score is 2.32.

As to AGAATGAGGTTTTTAAGATCAGGGAATTGCGGTC, the PBM binding z-score was -0.0674.

Regarding TCTGCTAGGTCACTTGGTCAGCTAACGAGCTGCC, the PBM binding z-score is 1.3.

As to TCGAGTAGGATACCAATGGGGCATTCAGCTTTCT, the PBM binding z-score is -0.497.

TCTAGGTGGTCACGGAGGTCACACACGACGGGTA came in with a PBM binding z-score of 6.02.
